Screens (PubChem)
GBA activity: Glucocerebrosidase. Potency, µM. Lysosomal acid glucosylceramidase (Homo sapiens), P04062. purified enzyme, resorufin glucoside fluorescence (screen aimed at inhibitors), 20 min. actives 1.1% (n = 48,000); in the data active = potency below about 15 µM; inconclusive = mostly about 16 µM to 33 µM;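 note: the screen sought inhibitors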
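Normal human glucocerebrosidase (0.2 nM final) was assayed with resorufin β-D-glucopyranoside (30 uM final) in 50mM citric acid/KH2PO4, 10mM sodium taurocholate, 0.01% tween-20, pH 5.9. Compounds were titrated; fluorescence (Ex 548, Em 600) read after 20 min at RT.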
UbGFP stabilizer: Ubiquitin-GFP Assay. Ubiquitin-GFP reporter cells, proteasome inhibition, GFP fluorescence; response scale: untreated = 0%, 10 µM MG-132 = 100%. Potency, µM (highest dose often 45.9 µM), for inactives: top-dose activation (GFP accumulation), actives largely listed as activators. 67,000 tested, under 10 active; active = well fitted activation curve with a large enough effect, not every such curve was filed as active; inconclusive = small, poorly fitted or top-dose-only effect, or another doubt; inactive = no such curve, though single readings can be large or run the other way
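U2OS cells stably expressing ubiquitin(G76V)-GFP, seeded overnight in 0.5% FBS medium, were exposed to compounds (qHTS, 46 uM to 2.9 nM) for 4 hr at 37 °C. GFP-positive cells were counted by laser cytometry (488 ex/515 em), normalized between basal and 10 uM MG-132.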
USP2a inhib: qHTS Assay for Inhibitors of Ubiquitin-specific Protease USP2a; AID 927, 2007; Potency, µM (doses to about 38.3 µM), for inactives: at the top dose activity change, negative = inhibition, most hits filed as inhibitors; USP2a enzymatic assay, qHTS inhibition; actives 0.1% (n = 60,000); note: nearly all actives have a fitted effect of over 60% in size
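Coupled readout: USP2-cleaved Ub-PLA2 (20nM final) turns over NBD C6-HPC (20uM final), Ex 460nm/Em 535nm after 2.5 h, time-zero read flagging artifacts. Enzyme (20nM final, pH 8.0 Tris) given 30 min RT with compound first; NEM defines full inhibition.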
HEK293 cAMP ctrl: qHTS Assay for Agonists of the Thyroid Stimulating Hormone Receptor: Activators of Intracellular cAMP Concentrations in Parental HEK 293 | parental HEK293 CNG cAMP sensor, membrane potential fluorescence | Potency, µM (doses to about 57.1 µM), for the others: at the top dose activation, usual class: activators | AID 938, 2007 | actives 2.5% (n = 73,000); note: % of control where 0% means no effect; nearly all actives have a fitted effect of over 55% in size
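Counterscreen for endogenous-receptor signalling: CNG-channel HEK 293 cells report cAMP rise by membrane depolarization. After 60 min dye equilibration with 100 uM RO 20-1724, compounds incubated 30 min before bottom-read fluorescence at 590 nm.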
TSHR agonist: qHTS Assay for Agonists of the Thyroid Stimulating Hormone Receptor | Thyrotropin receptor (Homo sapiens), P16473 | HEK293-CNG-TSHR cells (CNG channel as cAMP sensor), membrane potential dye, cAMP | Potency, µM (top dose mostly 57.1 µM), for inactives: at the top dose activation, hits mostly activators | actives 0.48% (n = 73,000) | AID 926, 2007; active = well fitted activation curve with a large enough effect in the main read-out, with a control signal flat, not every such curve was filed as active; inconclusive = small, poorly fitted or top-dose-only effect, or a change in a side signal; inactive = no such curve, though single readings can be large or run the other way; % of control where 0% means no effect;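 note: the control signal comes from parental cells without the receptor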
Target sequence (P16473 whole entry, looked up): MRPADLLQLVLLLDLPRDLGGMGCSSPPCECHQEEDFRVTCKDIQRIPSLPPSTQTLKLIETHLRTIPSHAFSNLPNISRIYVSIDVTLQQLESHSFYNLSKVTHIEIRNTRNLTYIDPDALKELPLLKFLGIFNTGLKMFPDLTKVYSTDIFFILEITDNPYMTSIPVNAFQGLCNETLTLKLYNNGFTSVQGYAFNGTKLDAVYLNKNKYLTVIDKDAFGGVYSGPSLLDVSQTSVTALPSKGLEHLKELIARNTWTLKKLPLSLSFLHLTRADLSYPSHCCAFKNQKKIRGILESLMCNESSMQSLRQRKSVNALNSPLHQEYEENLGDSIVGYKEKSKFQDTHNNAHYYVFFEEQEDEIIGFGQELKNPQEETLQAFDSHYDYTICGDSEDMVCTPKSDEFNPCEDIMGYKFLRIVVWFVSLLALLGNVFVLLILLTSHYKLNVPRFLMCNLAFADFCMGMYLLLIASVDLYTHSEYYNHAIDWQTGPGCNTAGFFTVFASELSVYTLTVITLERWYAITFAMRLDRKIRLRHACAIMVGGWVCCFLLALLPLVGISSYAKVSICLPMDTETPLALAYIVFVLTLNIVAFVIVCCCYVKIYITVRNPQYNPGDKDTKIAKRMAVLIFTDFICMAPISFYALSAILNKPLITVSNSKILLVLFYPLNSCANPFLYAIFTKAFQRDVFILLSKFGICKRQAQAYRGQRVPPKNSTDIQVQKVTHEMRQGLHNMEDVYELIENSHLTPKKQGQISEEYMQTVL
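HEK 293 cells stably expressing TSHR and a cAMP-gated CNG channel; parental CNG-only cells as counterscreen. Cells preloaded 60 min with membrane potential dye plus 100 uM RO 20-1724, then compound 30 min; fluorescence read at 590 nm.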
PK Bst: Pyruvate Kinase | purified pyruvate kinase, luminescence ATP production; ribose 5-phosphate activator present at AC10 | Potency, µM | actives 1.2% (n = 51,000) | AID 361, 2006; in the data active = potency below about 11 µM; inconclusive = mostly about 12 µM to 25 µM;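 the screen sought inhibitors and activators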;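 note: scaled between full activation by ribose 5 phosphate and full inhibition by luteolin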
* = called active by the depositor; [ ] = dose if it differs, or a comment. Hits are enriched below; roughly 4.1% of the tested compounds scored in any of these assays. Unless noted, calls come from the whole dose curve; as a rule, active = well fitted curve in the direction sought with a large enough effect; inconclusive = small, poorly fitted or top-dose-only effect, or another doubt; inactive = no such curve, though single readings can be large; an effect the other way counts as inactive or inconclusive. Potency is the fitted concentration of half-maximal effect.

`C=CC(=O)OCCCC` gave HEK293 cAMP ctrl -11.0% and TSHR agonist inconclusive.
For CC(C)(C)NCC(O)c1cc(O)cc(O)c1 (centres undefined) the results were USP2a inhib -3.5% and PK Bst >25.6.
`O=C(Nc1ccc(F)cc1)N(Cc1ccco1)Cc1cc2cc3c(cc2[nH]c1=O)OCO3` gave GBA activity 11.2*, UbGFP stabilizer -2.6%, USP2a inhib 30.5%, HEK293 cAMP ctrl 25.1µM*, TSHR agonist inconclusive and PK Bst 3.81*.
CC/C(=C(\c1ccccc1)c1ccc(OCCN(C)C)cc1)c1ccc(O)cc1 was read as HEK293 cAMP ctrl 23.7% and TSHR agonist 18.1%.
For O=C(NCc1cccc(C(F)(F)F)c1)C1CCCN(c2ncccn2)C1 (centres undefined) the results were GBA activity >76.9, UbGFP stabilizer -0.1%, USP2a inhib 0.5%, HEK293 cAMP ctrl 13.5%, TSHR agonist 3.3% and PK Bst >57.
For COc1ccc2cc3c(N)c(C(=O)N4CCCC4)sc3nc2c1 the results were GBA activity >76.9, UbGFP stabilizer 6.7%, USP2a inhib 21.2%, HEK293 cAMP ctrl 1.9%, TSHR agonist -15.2% and PK Bst inconclusive.
Oc1ccccc1Nc1nc(NCC2CCCO2)c2ccccc2n1 (centres undefined) was read as GBA activity 0.426*, UbGFP stabilizer -2.2%, USP2a inhib 212.5%, HEK293 cAMP ctrl -28.4% and TSHR agonist -34.1%.
Screening Cc1cc(C)nc(N2CCN(c3nc(C)nc4c3oc3ccccc34)CC2)n1 returned GBA activity >76.9, UbGFP stabilizer -3.8%, USP2a inhib 1.5%, HEK293 cAMP ctrl 5.1%, TSHR agonist 14.5% and PK Bst >57.
For COc1cc(OC)c(OC)cc1CN(C)CCc1ccccn1 the results were GBA activity 15.1*, UbGFP stabilizer -3.3%, USP2a inhib 5.1%, HEK293 cAMP ctrl 2.7%, TSHR agonist 11.7% and PK Bst >57.
Screening CCN(CC)c1ccc2cc(-c3nc4ccccc4[nH]3)c(=O)oc2c1 returned UbGFP stabilizer 0.501µM*, USP2a inhib 69.5%[7.66 µM], HEK293 cAMP ctrl -3.6%[11.4 µM] and TSHR agonist -8.7%[11.4 µM].
CC1(C)CC(=O)C2=C(C1)OC(N)=C(C#N)C2C#Cc1ccccc1 (centres undefined) was read as GBA activity inactive, UbGFP stabilizer -4.5%, USP2a inhib 36.9%, HEK293 cAMP ctrl 4.4%, TSHR agonist 18.3% and PK Bst >57.
`O=S(=O)(c1cccc(C(F)(F)F)c1)N1c2ccccc2-n2cccc2[C@H]1c1cccnc1` gave UbGFP stabilizer -3.8%[9.17 µM], HEK293 cAMP ctrl inconclusive and TSHR agonist inconclusive.
`COC(=O)c1ccc(OCC2c3cc(OC)c(OC)cc3CCN2C(=O)c2ccco2)cc1` (centres undefined) gave GBA activity >76.9, UbGFP stabilizer 0.0%, USP2a inhib 24.0%, HEK293 cAMP ctrl 28.1%, TSHR agonist 31.6µM* and PK Bst >57.
For c1ccc(-c2nnn(C34CC5CC(CC(C5)C3)C4)n2)cc1 the results were UbGFP stabilizer 6.2%, USP2a inhib -10.7%, HEK293 cAMP ctrl 19.0% and TSHR agonist 31.6µM*.
Screening FC(F)(F)c1ccc(N2CCN(c3cc(-c4ccccc4)nc4ncnn34)CC2)nc1 returned GBA activity >76.9, UbGFP stabilizer 5.0%, USP2a inhib 39.3%, HEK293 cAMP ctrl 15.8µM*, TSHR agonist inconclusive and PK Bst >57.
Screening CS(=O)(=O)N1CCC2(CCCN(Cc3cc(C(F)(F)F)cc(C(F)(F)F)c3)C2)CC1 returned UbGFP stabilizer -2.3%, USP2a inhib 0.1% and HEK293 cAMP ctrl 15.9%.
`COc1cccc(-c2nc3ccc(O)cc3c(=O)o2)c1` gave GBA activity 12.6*, UbGFP stabilizer -8.7%, USP2a inhib 9.0%, HEK293 cAMP ctrl -0.4%, TSHR agonist -1.5% and PK Bst 11.2*.
`COc1ccc(C(=O)N2CCC3(CCCN(C(=O)NC(C)C)C3)CC2)cc1` gave UbGFP stabilizer -10.2%, USP2a inhib 10µM*, HEK293 cAMP ctrl -1.0% and TSHR agonist 14.7%.
COc1cc2ccccc2cc1C(=O)Nc1ccc(N2CCN(C)CC2)cc1 was read as GBA activity >76.9, UbGFP stabilizer -0.8%, USP2a inhib 9.7%, HEK293 cAMP ctrl -40.2%, TSHR agonist inconclusive and PK Bst 11.2*.
For Cc1nc(NCc2ccccc2)c2nc(-c3ccccc3)n(CCN(C)C)c2n1 the results were UbGFP stabilizer -0.4%, HEK293 cAMP ctrl inconclusive and TSHR agonist inconclusive.
CCN(c1cccc(C)c1)S(=O)(=O)c1ccc(O)c(C(=O)O)c1 was read as HEK293 cAMP ctrl -2.1% and TSHR agonist 3.3%.
Oc1c(C(c2ccccc2)N2CCN(Cc3ccccc3)CC2)sc2ncnn12 (centres undefined) was read as UbGFP stabilizer 1.6%, HEK293 cAMP ctrl 31.6µM* and TSHR agonist inconclusive.
Cc1ccc(-c2nnn(CC(=O)N(Cc3cccs3)C(C(=O)NC3CCCC3)c3ccco3)n2)o1 (centres undefined) was read as GBA activity >76.9, UbGFP stabilizer 0.6%, USP2a inhib 27.0%, HEK293 cAMP ctrl 12.6µM*, TSHR agonist inconclusive and PK Bst >57.
Screening C=CCn1c(SCC(=O)c2ccc(OC)cc2)nnc1-c1cc2cccc(OC)c2o1 returned GBA activity >76.9, UbGFP stabilizer -4.2%, USP2a inhib 9.5%, HEK293 cAMP ctrl inconclusive, TSHR agonist inconclusive and PK Bst >57.
Screening Fc1ccc(Nc2ncnc3ccc(-c4ccoc4)cc23)cc1 returned UbGFP stabilizer -8.4%, USP2a inhib 173.0%, HEK293 cAMP ctrl 12.6µM* and TSHR agonist inconclusive.
C[C@@H](C(=O)NCc1cccc2ccccc12)[C@H]1C[C@]1(C)[C@H](NC(=O)OCc1ccccc1)c1ccccc1 was read as HEK293 cAMP ctrl 19.8% and TSHR agonist 4.0%.
`C/C=C\C1=C(CO)C(=O)[C@@H]2OC2C1=O` (some centres undefined) gave HEK293 cAMP ctrl -0.6%[11.4 µM] and TSHR agonist 9.0%[11.4 µM].
CN1CCN(c2ncc3nc(-c4ccc(Cl)cc4)c(=O)n(CCC#N)c3n2)CC1 was read as UbGFP stabilizer 10.0%, USP2a inhib 80.6%, HEK293 cAMP ctrl inconclusive and TSHR agonist inconclusive.
Screening O=C(CCN1C(=O)c2ccccc2C1=O)N1CCN(C(=O)c2ccccc2)CC1 returned GBA activity >76.9, UbGFP stabilizer 4.1%, USP2a inhib 18.6%, HEK293 cAMP ctrl 28.5%, TSHR agonist 25.1µM* and PK Bst >57.
Cc1cccc(OCCn2c(NC(=O)c3ccco3)nc3ccccc32)c1 was read as GBA activity >76.9, UbGFP stabilizer 3.9%, USP2a inhib -10.8%, HEK293 cAMP ctrl 31.6µM*, TSHR agonist inconclusive and PK Bst >57.
Nc1nc(-c2ccccc2)cc(C(F)(F)F)n1 was read as GBA activity >76.9, UbGFP stabilizer -4.3%, USP2a inhib -12.5%, HEK293 cAMP ctrl 19.7% and TSHR agonist -1.1%.
